How the values were obtained:
[1] = biological target: Tumor necrosis factor receptor superfamily member 10B (Homo sapiens) (UniProt O14763); assay: caspase-8 TRAIL sensitization, hit retest, confirmation, cell-based, NB7+caspase-8, with/without TRAIL, luminescence panel (AID 651596); details: NB7 neuroblastoma + caspase-8, TRAIL sensitization, luminescence viability, with TRAIL, mean of runs, at 10 µM, stronger effect = higher value
[2] = as above; details: NB7 neuroblastoma + caspase-8, without TRAIL, luminescence viability, without TRAIL, mean of runs, at 10 µM

Tumor necrosis factor receptor superfamily member 10B (Homo sapiens), sequence (O14763 whole entry, looked up): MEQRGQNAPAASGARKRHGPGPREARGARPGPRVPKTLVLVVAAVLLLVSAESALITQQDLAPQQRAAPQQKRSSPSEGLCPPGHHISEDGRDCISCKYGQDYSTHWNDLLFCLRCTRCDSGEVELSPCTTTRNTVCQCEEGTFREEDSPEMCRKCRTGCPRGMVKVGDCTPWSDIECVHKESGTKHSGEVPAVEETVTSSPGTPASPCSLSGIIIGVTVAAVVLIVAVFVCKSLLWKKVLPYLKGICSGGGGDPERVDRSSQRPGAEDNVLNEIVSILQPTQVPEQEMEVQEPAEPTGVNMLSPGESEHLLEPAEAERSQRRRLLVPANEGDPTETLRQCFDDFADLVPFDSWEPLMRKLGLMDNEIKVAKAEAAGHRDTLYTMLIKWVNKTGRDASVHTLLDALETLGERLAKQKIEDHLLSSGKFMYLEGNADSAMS

Row | Structure (SMILES) | activity [1] | activity [2]
1 | CSC(=Nc1ccccc1)N=C(SCc1ccccc1)N(C)C | 96.8% | 98.5%
2 | CCCCCCCCCCCCCCC[C@@H](O)[C@@H](N)CO | 84.5% | 79.7%
3 | CC(C)c1ccc(NC(=O)Nc2nc(C(N)COCc3ccccc3)cs2)cc1 (centres undefined) | 47.9% | 80.4%
4 | Cc1ccc(-c2cnc3cc(C)nn3c2)cc1 | 73.9% | 66.8%
5 | Cn1c(C(=O)NCCC2=CCCCC2)cc2c(=O)n3ccccc3nc21 | 59.6% | 57.7%
6 | CCCCCc1cc(=O)oc2c(C(CCN3CCCC3)c3cc(OC)c(OC)c(OC)c3)c(OC)cc(OC)c12 (centres undefined) | 28.4% | 69.4%
7 | Cn1cc(S(=O)(=O)CC(=O)N2CCCc3ccccc32)c2ccccc21 | 1.93% | -0.4%
8 | CCc1ccc(NC(=O)c2cnn3ccccc23)cc1 | 59.4% | 58.6%
9 | CCOc1ccc(N/C=C/C(=O)c2ccccc2)c([N+](=O)[O-])c1 | 92.7% | 89.7%
10 | NC(Cc1ccc(C(F)(F)F)cc1)c1csc(Nc2nncc3ccccc23)n1 (centres undefined) | 38.8% | 89.1%
11 | C#CCSc1nnc(-c2sc(-c3ccccc3)nc2C)n1C | 84.7% | 90%
12 | Cc1cc(C)cc(C(=O)Nc2nc3ccccc3[nH]2)c1 | 78.7% | 72.5%
13 | Cc1ccc2nc(NC(=S)NC(=O)c3ccco3)sc2c1 | 77.9% | 62.9%
14 | CC(=O)Oc1ccc(/C=C/c2nc3ccccc3c(=O)o2)cc1 | 80.2% | 75.2%
15 | COC(=O)c1ccc(NC(=O)C(=O)c2cccn2C)cc1 | 59.5% | 51.2%
16 | Cc1cccc(N2CCN(C(=S)Nc3ccc4nc(N5CCN(C)CC5)cc(C)c4c3)CC2)c1C | 98% | 99.2%
17 | Cc1cccc(-n2ncc3c(N4CCOCC4)ncnc32)c1 | 85.7% | 88.5%
18 | CCOc1ccc2cc(C#N)c(SCC(=O)OC)nc2c1 | 57.9% | 50.3%
19 | O=C(NC(=S)Nc1nc2ccccc2s1)c1cccs1 | 83.1% | 75.6%
20 | Cc1nn(-c2ccccc2)c(C)c1/C=N/NC(=O)c1cc(-c2ccc(Cl)s2)[nH]n1 | 70.1% | 72.8%
21 | Cc1ccc(C2=NN(C(=O)CCl)C(c3ccco3)C2)o1 (centres undefined) | 98.5% | 98.2%
22 | CCC(=O)Nc1ccc(NC(=O)c2ccco2)cc1 | 35.1% | 41.4%
23 | COc1cc2nc(N3CCN(c4cc(C)ccc4C)CC3)nc(N)c2cc1OC | 56.7% | 88.7%
24 | O=C(CCl)Nc1ccc(Oc2cnc3ccccc3n2)cc1 | 97.6% | 98.5%
25 | COc1ccc(C(=O)c2c[nH]c3ccccc23)cc1 | 45.4% | 26.6%
26 | Cc1ccc2nc(NC(=O)c3cccs3)sc2c1 | 72.1% | 71.2%
27 | O=C(Nc1nc2ccccc2n1CCN1CCCCC1)C1CCCCC1 | 56.6% | 54.1%
